Measurements taken from PubChem BioAssay (EPA / NIEHS).
Values joined by “and” are separate entries in the source; they are usually repeats but may differ in a detail not shown here. Identical values can stand only once. Records with an inconclusive call do not appear. Active and inactive are the calls of the source. The calls were made as follows, unless noted: active = hit-call score of the fitted dose curve at least 0.9, where 1 is the maximum; inactive = score below 0.9.

Legend:
[1] = read-out: Tumor necrosis factor (Homo sapiens) (UniProt P01375); test: BSK_BT_xTNFa: BioMAP Diversity Plus: BT Assay for Tumor necrosis factor alpha (TNF-alpha) Biomarker Activity (AID 2284230); conditions: primary human B cells with PBMC
Procedure, shortened: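 Endpoint derived in the positive direction versus DMSO vehicle. Cells: B cells together with PBMC, exposed 24 h before TNF-alpha in the medium was read on the Luminex xMAP platform.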

[2] = read-out: Vascular cell adhesion molecule 1 (VCAM1), VCAM1 (gene 7412); test: BSK_MyoF_VCAM1: BioMAP Diversity Plus: MyoF Assay for Vascular cell adhesion molecule 1 (VCAM1) Biomarker Activity (AID 2284231); conditions: primary human lung fibroblasts
Procedure, shortened: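 ELISA readout of VCAM-1 on human lung fibroblast cultures 24 hours after dosing, analyzed for signal gain relative to DMSO. Overt cytotoxicity was checked by sulforhodamine B total-protein staining in parallel cultures.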

[3] = read-out: Collagen I, COL1A1 (gene 1277); test: BSK_MyoF_CollagenI: BioMAP Diversity Plus: MyoF Assay for Collagen I Biomarker Activity (AID 2284238); conditions: primary human lung fibroblasts
Procedure, shortened: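 Collagen I levels measured by ELISA on human lung fibroblast cultures 24 h post-dosing, with curve fitting in the positive direction relative to DMSO; SRB staining of parallel wells marked cytotoxicity.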

[4] = read-out: Collagen III, COL3A1 (gene 1281); test: BSK_MyoF_CollagenIII: BioMAP Diversity Plus: MyoF Assay for Collagen III Biomarker Activity (AID 2284239); conditions: primary human lung fibroblasts
Procedure, shortened: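 Collagen III biomarker quantified by ELISA in human lung fibroblast cultures 24 h after dosing. Activity fitted in the positive direction against DMSO as baseline.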

[5] = read-out: Interleukin 17F (IL17F), IL17F (gene 112744); test: BSK_BT_xIL17F: BioMAP Diversity Plus: BT Assay for Interleukin 17F (IL17F) Biomarker Activity (AID 2284243); conditions: primary human B cells with PBMC
Procedure, shortened: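 Human B cells co-cultured with PBMC; secreted IL-17F quantified by LumineX xMAP 24 hours after chemical dosing. Activity fitted in the positive direction against DMSO negative control as baseline.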

[6] = read-out: Actin alpha 1 (ACTA1), ACTA1 (gene 58); test: BSK_MyoF_ACTA1: BioMAP Diversity Plus: MyoF Assay for Actin alpha 1 (ACTA1) Biomarker Activity (AID 2284244); conditions: primary human lung fibroblasts
Procedure, shortened: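 ELISA read-out of a-SMA in primary human lung fibroblast cultures, 24 h post-dosing. Activity scored in the positive direction versus DMSO baseline.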

[7] = read-out: Interleukin 2 (IL2), IL2 (gene 3558); test: BSK_BT_xIL2: BioMAP Diversity Plus: BT Assay for Interleukin 2 (IL2) Biomarker Activity (AID 2284245); conditions: primary human B cells with PBMC
Procedure, shortened: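 Readout: supernatant IL-2 via Luminex xMAP after 24 h chemical dosing of a B cell/PBMC primary human co-culture. DMSO serves as negative control and baseline; increases in signal were fitted.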

[8] = read-out: Basic fibroblast growth factor (bFGF), FGF2 (gene 2247); test: BSK_MyoF_bFGF: BioMAP Diversity Plus: MyoF Assay for Basic fibroblast growth factor (bFGF) Biomarker Activity (AID 2284246); conditions: primary human lung fibroblasts
Procedure, shortened: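 Primary human lung fibroblast culture, 24 h compound exposure; ELISA read-out of bFGF. Positive-direction fit vs DMSO baseline. Cytotoxicity: SRB stain (0.1% SRB, 10% TCA fixation, 560 nm) in parallel wells.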

[9] = read-out: Collagen IV, COL4A1 (gene 1282); test: BSK_MyoF_CollagenIV: BioMAP Diversity Plus: MyoF Assay for Collagen IV Biomarker Activity (AID 2284247); conditions: primary human lung fibroblasts
Procedure, shortened: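 ELISA read-out of Collagen IV in lung fibroblast cultures, 24 h post-dosing; gain of signal relative to DMSO vehicle baseline defines activity.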

[10] = UKN2_HCS_IMR90_cell_viability: Viability Assessment in the University of Konstanz (UKN) Leist Lab Neural Crest Cell Migration Assay in human induced IMR90 Pluripotent Stem Cells (UKN2) (AID 2284233);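 also: cells exposed to compound for 24 h after a 24 h migration phase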
Procedure, shortened: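 After calcein-AM/Hoechst staining, viability is quantified by high-content fluorescence imaging, relative to DMSO, in iPSC (IMR90)-derived neural crest cells. Exposure lasts 24 h, starting after a 24 h migration period on PLO/laminin/fibronectin coating.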

[11] = CCTE_Mundy_HCI_Cortical_NOG_NeuronCount: CCTE's Neurite Outgrowth Assay in rat cortical cells for Neuron Count, Mundy Lab (AID 2284236; active = hit-call score of the fitted dose curve at least 0.9, where 1 is the maximum;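 also: neurons counted by imaging betaIII-tubulin and Hoechst stained cortical cells; cells exposed to compound for about 48 hours before fixation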)
Procedure, shortened: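 Read-out: neuron number by high-content imaging of betaIII-tubulin (Alexa Fluor-488) and Hoechst-labelled rat primary cortical cells.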

[12] = CCTE_Mundy_HCI_Cortical_NOG_BPCount: CCTE's Neurite Outgrowth Assay in rat cortical cells for Branch Point Count, Mundy Lab (AID 2284237);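 also: branch points counted about two days after chemical exposure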
Procedure, shortened: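 Measured 50.33 h after dosing, this morphology endpoint uses rat primary cortical cultures labelled for betaIII-tubulin. Branch points are quantified by high-content imaging, with DMSO as negative control and baseline.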

[13] = CCTE_Mundy_HCI_hNP1_Casp3_7: CCTE's Caspase-Glo 3/7 Assay in human neuroprogenitor cells for Apoptosis, Mundy Lab (AID 2284240)
Procedure, shortened: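 Apoptosis is scored by activated caspase-3/7 luminescence in WA09-derived neural progenitor cells, measured 26.5 h after chemical dosing. Values represent gain of signal relative to DMSO vehicle.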

[14] = CCTE_Mundy_HCI_hNP1_CellTiter: CCTE's Cell Titer-Glo 2 Assay in human neuroprogenitor cells for Viability, Mundy Lab (AID 2284241; active = hit-call score of the fitted dose curve at least 0.9, where 1 is the maximum;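 as to AC50: a hit is a drop in ATP luminescence versus DMSO meaning reduced viability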)
Procedure, shortened: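 Human neural progenitor cells (hNP1, WA09-derived) were plated on poly-L-ornithine/laminin and grown 40 to 44 hours at 37 °C, 5% CO2 before chemical addition. Twenty-four hours later, ATP was measured by CellTiter-Glo luminescence; loss of signal versus DMSO indicates reduced viability.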

[15] = CCTE_Mundy_HCI_Cortical_Synap_Neur_Matur_NeuronCount: CCTE's Synaptogenesis and Neurite Maturation Assay in rat cortical cells for Neuron Count, Mundy Lab (AID 2284242; active = hit-call score of the fitted dose curve at least 0.9, where 1 is the maximum;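 also: neuron number from Hoechst nuclei and MAP2 staining by high-content imaging; hits reduce neuron count versus DMSO baseline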)
Procedure, shortened: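 Rat cortical cultures; AraC DIV 5; chemical dosing + media change DIV 7 to DIV 12 (288.33 h readout). Fix, Hoechst, anti-MAP2/anti-synaptophysin immunostain; HCI neuron count vs DMSO baseline.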

Measured: AC50

Sequence of Tumor necrosis factor (Homo sapiens) (P01375 whole entry, looked up): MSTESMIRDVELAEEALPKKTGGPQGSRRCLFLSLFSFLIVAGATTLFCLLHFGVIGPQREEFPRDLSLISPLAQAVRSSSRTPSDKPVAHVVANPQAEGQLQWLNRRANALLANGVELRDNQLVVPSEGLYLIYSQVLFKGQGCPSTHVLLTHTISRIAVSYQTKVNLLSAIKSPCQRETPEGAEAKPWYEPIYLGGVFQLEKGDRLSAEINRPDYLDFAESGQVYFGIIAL

CCOC(=O)C(SP(=S)(OC)OC)c1ccccc1 (centres undefined)
inactive: [1] | [2] | [3] | [4] | [5] | [7] | [8] | [9]
active: [6] 20 µM

O=C(O)COc1cc(Cl)c(Cl)cc1Cl
inactive: [1] | [2] | [3] | [4] | [5] | [6] | [7] | [8] | [9]

Nc1ccc(N)cc1
inactive: [1] | [2] | [3] | [4] | [5] | [6] | [7] | [8] | [9]

Cc1ccccc1OP(=O)(Oc1ccccc1C)Oc1ccccc1C
active: [1] 31 µM | [2] 11.4 µM | [10] 8.46 µM | [11] 24.1 µM | [12] 18 µM | [3] 9.92 µM | [4] 10 µM | [13] 10.8 µM | [14] 18.3 µM | [15] 2.83 µM | [5] 27.3 µM | [6] 9.16 µM | [7] 20 µM | [8] 33.3 µM | [9] 20 µM

COCC(=O)N(c1c(C)cccc1C)[C@H](C)C(=O)OC
inactive: [1] | [2] | [3] | [4] | [5] | [6] | [7] | [8] | [9]

c1ccc2sc(SNC3CCCCC3)nc2c1
inactive: [2] | [3] | [4] | [6] | [8] | [9]
active: [1] 37.6 µM | [5] 32.1 µM | [7] 28.9 µM

O=c1oc2ccccc2c(O)c1C(CC(O)c1ccc(-c2ccc(Br)cc2)cc1)c1ccccc1 (centres undefined)
active: [2] 6.21 µM | [3] 1.94 µM | [4] 2.53 µM | [6] 2.76 µM | [8] 11.5 µM | [9] 5.33 µM
inactive: [1] | [5] | [7]

C[C@]12CC[C@@H](O)C[C@@H]1CC[C@@H]1[C@@H]2CC[C@]2(C)C(=O)CC[C@@H]12
inactive: [1] | [2] | [3] | [4] | [5] | [6] | [7] | [8] | [9]

CCCCN(CCCC)C(=S)[S-].CCCCN(CCCC)C(=S)[S-].[Ni+2]
inactive: [1] | [2] | [3] | [4] | [5] | [6] | [7] | [8] | [9]

O=S(=O)(c1ccc(Cl)cc1)c1cc(Cl)c(Cl)cc1Cl
active: [5] 25.1 µM | [7] 20 µM
inactive: [1] | [2] | [3] | [4] | [6] | [8] | [9]

Cc1c([N+](=O)[O-])c(C)c([N+](=O)[O-])c(C(C)(C)C)c1[N+](=O)[O-]
inactive: [1] | [4] | [7] | [8] | [9]
active: [2] 20 µM | [3] 32.1 µM | [5] 28.1 µM | [6] 33 µM

O=[N+]([O-])c1cccc2ccccc12
inactive: [1] | [2] | [3] | [4] | [5] | [6] | [7] | [8] | [9]

OC(Cc1ccccc1Cl)(Cn1cncn1)C1(Cl)CC1 (centres undefined)
inactive: [1] | [2] | [3] | [4] | [5] | [6] | [7] | [8] | [9]

Cc1cc(Cl)ccc1N
inactive: [1] | [2] | [3] | [4] | [5] | [6] | [7] | [8] | [9]

Cc1cc(C(C)(C)c2ccc(O)c(C)c2)ccc1O
inactive: [1] | [5] | [7] | [8] | [9]
active: [2] 16.4 µM | [3] 15.4 µM | [4] 15.1 µM | [6] 19 µM

C=CC(Cl)CCl (centres undefined)
active: [2] 4.05 µM | [3] 0.0855 µM | [9] 0.0311 µM
inactive: [1] | [4] | [5] | [6] | [7] | [8]

NC(=O)CCl
active: [7] 20 µM
inactive: [1] | [2] | [3] | [4] | [5] | [6] | [8] | [9]

Cc1ccc2nc3sc(=O)sc3nc2c1
active: [2] 7.88 µM
inactive: [1] | [3] | [4] | [5] | [6] | [7] | [8] | [9]

Cc1ccccc1OP(=O)(Oc1ccccc1)Oc1ccccc1
active: [2] 33 µM | [3] 36.9 µM | [4] 28.2 µM | [6] 20 µM
inactive: [1] | [5] | [7] | [8] | [9]

CCCCCCCCCCCCN(C)C
inactive: [1] | [2] | [3] | [4] | [5] | [6] | [7] | [8] | [9]

OC(Cc1ccccc1Cl)(Cn1[nH]cnc1=S)C1(Cl)CC1 (centres undefined)
active: [2] 30.1 µM | [10] 63.1 µM | [12] 50 µM | [3] 31.4 µM | [4] 30.5 µM | [13] 91 µM | [15] 83.8 µM | [6] 25.3 µM
inactive: [1] | [11] | [14] | [5] | [7] | [8] | [9]

CC(C=O)Cc1ccc2c(c1)OCO2 (centres undefined)
inactive: [1] | [2] | [3] | [4] | [5] | [6] | [7] | [8] | [9]

CC1(C)[C@H](C(=O)O[C@H](C#N)c2cccc(Oc3ccccc3)c2)[C@@H]1/C=C(\Cl)C(F)(F)F
active: [12] 20.2 µM | [15] 3.56 µM | [5] 17.1 µM and 14.6 µM | [7] 17.1 µM and 14.2 µM
inactive: [1] | [2] | [11] | [3] | [4] | [13] | [6] | [8] | [9]

CC(C)(COCC1CO1)COCC1CO1 (centres undefined)
inactive: [1] | [2] | [3] | [4] | [6] | [7] | [8] | [9]
active: [5] 24.5 µM

Cc1ccc(OP(=O)(Oc2ccc(C)cc2C)Oc2ccc(C)cc2C)c(C)c1
inactive: [2] | [3] | [6] | [8] | [9]
active: [1] 20 µM | [4] 20 µM | [5] 24.9 µM | [7] 12 µM

C#CCOC(=O)/C=C(C)/C=C/CC(C)CCCC(C)C (centres undefined)
inactive: [1] | [3] | [4] | [5] | [7] | [8] | [9]
active: [2] 20 µM | [6] 16.4 µM

O=C(CCl)NCO
inactive: [1] | [2] | [3] | [4] | [5] | [6] | [7] | [8] | [9]
